Compound activity (PubChem)
HIV RNase H inh-1 = blocks HIV-1 RNase H cleavage of RNA/DNA duplex; P04585; RT-RNase H RNA/DNA duplex cleavage, fluorescence; inhibition, % at 10 µM; hit rate 1.9% among 65,000; AID 565; in the data active = inhibition above about 50%
HIV RNase H inh-2 = confirmation of HIV-1 reverse transcriptase RNase H inhibitors; shares compounds with HIV RNase H inh-1; Recombinant RT RNase H, fluorescent RNA/DNA duplex cleavage; inhibition, % at 10 µM; hit rate 39% among 1,000; in the data active = inhibition above about 48%
* = called active by the depositor; ? = inconclusive. The full list was thinned out, with hits kept by preference.

SMILES	HIV RNase H inh-1	others
COc1ccc(-c2ccc(SCC(=O)N3CCCC3)nn2)cc1OC	89.6*	HIV RNase H inh-2=5.9
CCN(CC)S(=O)(=O)c1ccc(NC(=O)COc2c(OC)cccc2OC)cc1	-1.4
COc1ccc(S(=O)(=O)Nc2ccccc2C(F)(F)F)cc1	-15.8
CC1SC(c2cccc(Cl)c2)NC1=O (configuration not stated)	59.9*	HIV RNase H inh-2=13.7
CCN(CC)S(=O)(=O)c1ccc(NC(=O)C(OC)c2ccccc2)cc1 (configuration not stated)	-19.3
Cc1cc(C)n(CCc2nc3c4ccccc4nc(SCc4ccc(C#N)cc4)n3n2)n1	15.5
CCC(C)(C)n1nnnc1C(c1ccc(O)c(OC)c1)N1CCN(c2nc3ccccc3s2)CC1 (configuration not stated)	56.4*	HIV RNase H inh-2=41.8
Cc1nn(-c2ccc(Cl)cc2)c2[nH]c(=O)c(CNCc3ccc4c(c3)OCO4)cc12	0.1
N#Cc1c(N)c(C#N)c(-c2ccc(O)cc2)c2c1CCCC2	-25.0
CCOC(=O)N1CCC(N2C(=O)c3ccccc3C2Nc2cc(C(=O)OC)cc(C(=O)OC)c2)CC1 (configuration not stated)	-2.8
Cc1ccc(S(=O)(=O)N2CCCC2C(=O)OCc2ccco2)cc1 (configuration not stated)	-4.3
Cc1ccccc1CS(=O)(=O)CCC(=O)NCc1ccccn1	-23.1
O=S1(=O)CCC(SCc2nc3sccn3c2Br)C1 (configuration not stated)	-8.2
Cc1ccc(-c2csc3ncnc(Sc4nnc(CN5CCCCCC5=O)o4)c23)cc1	-34.7
Cc1cc(=O)[nH]c(SCC(=O)NCc2ccco2)n1	9.0
COC1Cc2ccccc2N(C(=O)N2CCN(CCO)CC2)c2ccccc21 (configuration not stated)	-7.4
Cc1c(NC(=O)Nc2ccc(Cl)c(Cl)c2)c(=O)n(-c2ccccc2)n1C	-1.3
CCOc1cc(C2CC(=O)Nc3cc(C)c(C)cc32)ccc1O (configuration not stated)	-6.8
O=C(NCc1ccco1)c1cnc2n(c1=O)CCS2	-2.9
CS(=O)(=O)N1CCN(C(=O)c2ccccc2F)CC1	-10.0
N#Cc1ccc(-c2cccnc2)nc1SCC(=O)Nc1sc2c(c1C#N)CCC2	89.8*	HIV RNase H inh-2=42.0
COc1ccc(CN(Cc2cc3cc4c(cc3[nH]c2=O)OCO4)C(=O)NC2CCCCC2)cc1	0.3
COC1=C(OC)c2ccccc2C(C(=O)O)N/C1=C(/C)Nc1ccncc1 (configuration not stated)	-1.1
COCCCNC(CC(=O)Nc1ccc(N(C)C)cc1)C(=O)O (configuration not stated)	1.3
NC(=O)c1ccccc1NS(=O)(=O)Cc1ccccc1	7.6
SMILES	HIV RNase H inh-1	others
Cc1ccc2[nH]c(=O)c(C(c3nnnn3CC3CCCO3)N3CCCc4ccccc43)cc2c1 (configuration not stated)	10.4
Cc1ccc(-c2nnc(N(C)C(=O)c3ccccn3)s2)cn1	-8.7
COCCN1C(=O)C(=O)/C(=C(/O)c2cccc(S(=O)(=O)N(C)C)c2)C12C(=O)N(C)c1ccccc12 (configuration not stated)	3.8
CC1CCc2c(sc3nc(C4CC4)nc(SCC(=O)NCc4ccco4)c23)C1 (configuration not stated)	25.8
Cc1ccc(OCc2nnc(SCC(=O)NC3CCCCC3)n2C)cc1	-1.1
CCOC(=O)c1c(C)oc2c1c1c(c3ccccc32)OCN(Cc2cccnc2)C1	17.2
CCN1C2=NCCCN2c2cc(C)c(C)cc21	-8.3
Cn1cccc1-c1nc2ccc(NC(=O)c3ccccc3)cc2[nH]1	-0.7
Oc1ccc(CC2CC3CCN2CC3)cc1O (configuration not stated)	8.4
CCOC(=O)N1CCN(C(=O)c2ccc(Cn3c(=S)[nH]c4cc5c(cc4c3=O)OCO5)cc2)CC1	-2.8
CCCCN(CCCC)CCNC(=O)Cc1nc2c(c(=O)[nH]c(=O)n2C)n1C	-10.9
CCCc1cc(C(N)=O)c(NC(=O)c2ccco2)s1	48.3
CCCc1cc(C(N)=O)c(NC(=O)C2CCCO2)s1 (configuration not stated)	76.0*	HIV RNase H inh-2=63.9*
O=c1c2ccccc2nc(-c2ccco2)n1CCCn1ccnc1	2.0
O=C(c1ccccc1F)N1CCN(S(=O)(=O)c2ccc(S(=O)(=O)N3CCCCC3)cc2)CC1	76.8*	HIV RNase H inh-2=77.5*
Cc1cc(=O)[nH]c(SCC(=O)C23CC4CC(CC(C4)C2)C3)c1C#N	61.4*	HIV RNase H inh-2=12.3
Cc1cc(C(=O)N2CCOCC2)n(-c2ccccc2)n1	-6.9
CCCc1nnc(NC(=O)Cn2c(=O)sc3ccccc32)s1	76.5*	HIV RNase H inh-2=17.8
COc1cccc(C(=O)Nc2ccccc2N2CCOCC2)c1	-10.4
CCc1nnc(NS(=O)(=O)c2ccc(N3C(=O)C4CC=C(Cl)CC4C3=O)cc2)s1 (configuration not stated)	6.0
CCc1nc2c(sc3nc(N4CCOCC4)c4c(c32)CC(C)(C)OC4)c(=O)o1	8.3
O=C(Nc1cccc(C(F)(F)F)c1)N1CCC(c2nc(-c3ccc(F)cc3)no2)CC1	67.3*	HIV RNase H inh-2=47.2
CCCCc1nnc(SCCSc2nnc(CCCC)n2N)n1N	-1.3
O=C1CC(Cc2ccccc2)C(=O)N1CCCn1ccnc1 (configuration not stated)	-2.6
COCc1cc(C)c2c(N)c(C#N)sc2n1	-6.0
SMILES	HIV RNase H inh-1	others
Cc1cc(C(=O)NCCCN2CCOCC2)n(-c2ccccc2)n1	-4.7
O=C(Cc1ccc(S(=O)(=O)N2CCCC2)s1)Nc1nc2c(s1)CCCC2	75.9*	HIV RNase H inh-2=-3.1
CC(C)(C)c1nnc2sc(SCC(=O)c3ccccc3)nn2c1=O	-2.6
O=C(Nc1cccnc1)c1c(O)c2c(n(Cc3ccccc3)c1=O)CCCC2	68.4*	HIV RNase H inh-2=?
CCOC(=O)CSC1=C(C#N)C(c2ccccc2)C(C(C)=O)=C(C)N1 (configuration not stated)	2.6
Cc1cccc(NC(=O)CSc2nnc(-c3ccc(S(=O)(=O)N4CCCC4)cc3)o2)c1	3.4
Cc1cc(C)cc(N(CC(=O)N2CCN(Cc3ccccc3)CC2)S(=O)(=O)c2c(C)noc2C)c1	-3.5
O=C(CCS(=O)(=O)Cc1ccccc1)Nc1nc2c(s1)CCCC2	-18.1
CN1CCN(C2=C(Cl)C(=O)N(CCc3ccccc3)C2=O)CC1	1.4
CC(C)(C)c1ccc(C(=O)Nc2nonc2-c2nc3ccccc3[nH]2)cc1	60.0*	HIV RNase H inh-2=?
CC(C)C(=O)Nc1cccc(NC(=O)CCN2C(=O)c3ccccc3S2(=O)=O)c1	-13.1
CCn1c(N)c(C(=O)NCc2ccco2)sc1=S	-5.7
C=CCn1c(N)c(C(=O)NCCC2=CCCCC2)sc1=S	81.2*	HIV RNase H inh-2=87.0*
O=C(CCSCCC(=O)NCc1cccs1)NCc1cccs1	5.4
COc1cc(/C=N/n2cnnc2)ccc1OC(=O)N(C)C	-0.9
Cc1c(C(=O)NC(C)CN2CCCCC2)oc2ccccc12 (configuration not stated)	1.3
CCc1nnc(NC(=O)C(C)N2C(=O)C3C4C=CC(C4)C3C2=O)s1 (configuration not stated)	-34.2
C=CCSc1nc2c(c(=O)[nH]c(=O)n2C)n1Cc1ccc(C)cc1	84.3*	HIV RNase H inh-2=30.6
CC1CCCCC1NC(=O)CN1CCC(O)(c2ccc(F)cc2)CC1 (configuration not stated)	0.1
CCCCNC(=O)OCC(CC)NC(=O)OC(C)C (configuration not stated)	-1.3
O=C1N[C@@H](Cc2cnc[nH]2)C(=O)N2CCC[C@@H]12	-10.8
N#Cc1nc(-c2ccc(OCc3ccccc3)cc2)oc1NCCCn1ccnc1	-13.1
COC1CCCCC1Nc1cccc(SC)c1 (configuration not stated)	0.8
O=C(O)c1ccccc1S(=O)(=O)Cc1ccccc1	70.8*	HIV RNase H inh-2=14.6
Cn1ccnc1SCC(=O)N(C1CCCCC1)C1CCCCC1	-1.8
